Several values for one entry are separate records, joined by “and”; a condition that tells them apart may be missing. Identical values can stand only once. Inconclusive results are not listed. Activity calls are given as the source filed them. How the source made its calls: active means hit-call score of the fitted dose curve at least 0.9, where 1 is the maximum; inconclusive means response in the unintended direction; inactive means score below 0.9.

Here are results for 3 molecules from PubChem BioAssay (EPA / NIEHS).

Assay [1] deals with turtle Estrogen Receptor (ERa), gene 101933533. The assay is described as follows: ATG_trERa_XSP2: Attagene TRANS-FACTORIAL Multi-Species (XSP2) HepG2 Assay for turtle Estrogen Receptor (ERa) (AID 2283812).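 Further: actives raise reporter signal above DMSO so AC50 reflects agonist activity.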 Summed up:
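Readout is reporter mRNA quantified by RT-PCR with capillary electrophoresis after 24 h compound exposure, increase relative to DMSO. Uses transiently transfected human HepG2 liver cells carrying a chimeric turtle ERa-Gal4 receptor driving GAL4-UAS reporters.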

Assay [2] deals with Estrogen receptor beta (Homo sapiens) (UniProt Q92731). Put plainly: ATG_hERb_XSP2: Attagene TRANS-FACTORIAL Multi-Species (XSP2) HepG2 Assay for human Estrogen Receptor (ERb) (AID 2283813).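 Further: actives raise reporter mRNA above DMSO so AC50 reflects agonist induction.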 Summed up:
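Transient TRANS reporter system in HepG2: after 24 h of chemical, RNA is reverse-transcribed, reporter cDNA amplified, FAM-labelled and sized by capillary electrophoresis. Induction of the human ERb-Gal4 reporter is measured relative to DMSO.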

Assay [3] can be described thus: ATG_M_06_XSP2: Attagene TRANS-FACTORIAL Multi-Species (XSP2) HepG2 Assay for M06 Transcription Factor (Internal Marker) (AID 2283811).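 Further: hits are increases in signal above the DMSO baseline.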 The method, boiled down:
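Readout: fluorescent reporter-mRNA peaks by capillary electrophoresis after RT-PCR and HpaI digest, scored upward relative to DMSO. Transfected HepG2, 24 h chemical exposure, with 3 nM 6-alpha-fluorotestosterone and 1.5 nM norgestrel added.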

Assay [4] deals with human Thyroid hormone Receptor alpha (TRa), THRA (gene 7067) (UniProt P10827). The assay is described as follows: ATG_hTRa_XSP1: Attagene TRANS-FACTORIAL Multi-Species (XSP1) HepG2 Assay for human Thyroid hormone Receptor alpha (TRa) (AID 2283805). Summed up: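 Reporter transcripts from the human TRa-Gal4 TRANS unit quantified by RT-PCR, fluorescent labeling and capillary electrophoresis after 24 hours of chemical exposure in transfected HepG2 cells; medium contains 3 nM 6-alpha-fluorotestosterone. Positive direction fit against DMSO.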

The subject of assay [5] is turtle Thyroid Hormone Receptor, alpha (TRa), gene 101949057. Put plainly: ATG_trTRa_XSP1: Attagene TRANS-FACTORIAL Multi-Species (XSP1) HepG2 Assay for turtle Thyroid Hormone Receptor, alpha (TRa) (AID 2283806). The method, boiled down: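 After 24 h chemical exposure, reporter transcripts were measured by RT-PCR with fluorescent primer extension, HpaI digestion and capillary electrophoresis. Cells were transiently transfected HepG2 expressing exogenous NR-Gal4 chimeras; medium contained 3 nM 6-alpha-fluorotestosterone; fitted upward relative to DMSO.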

In assay [6] the target is zebrafish Thyroid Hormone Receptor alpha (TRa), thraa (gene 30670) (UniProt Q98867). The assay is described as follows: ATG_zfTRa_XSP1: Attagene TRANS-FACTORIAL Multi-Species (XSP1) HepG2 Assay for zebrafish Thyroid Hormone Receptor alpha (TRa) (AID 2283807). The method, boiled down: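 Reporter transcripts driven by a chimeric zebrafish TRa–Gal4 protein were measured by RT-PCR with fluorescent labelling and capillary electrophoresis. These came from transiently transfected HepG2 cells after 24 h chemical exposure, with 3 nM 6-alpha-fluorotestosterone added; baseline was DMSO.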

Assay [7] has as its target human Thyroid hormone Receptor beta (TRb), THRB (gene 7068) (UniProt P10828). Put plainly: ATG_hTRb_XSP1: Attagene TRANS-FACTORIAL Multi-Species (XSP1) HepG2 Assay for human Thyroid hormone Receptor beta (TRb) (AID 2283808). Summed up:
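Readout is reporter mRNA induction measured by RT-PCR, fluorescent labelling and capillary electrophoresis, fitted upward relative to DMSO. Transiently transfected human HepG2 cells expressing NR-Gal4 chimeras were dosed for 24 h, medium containing 3 nM 6-alpha-fluorotestosterone.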

Assay [8] addresses zebrafish Thyroid Hormone Receptor beta (TRb), thrb (gene 30607) (UniProt Q9PVE4). Put plainly: ATG_zfTRb_XSP1: Attagene TRANS-FACTORIAL Multi-Species (XSP1) HepG2 Assay for zebrafish Thyroid Hormone Receptor beta (TRb) (AID 2283809). As to the method:
ATG_XSP1_multi-species_TRANS is a cell-based, multiplexed assay created by modifying the existing Attagene TRANS-FACTORIAL system to include a panel of nuclear receptors from some or all the following species: human (Homo sapiens), mouse (Mus musculus), frog (Xenopus laevis), zebrafish (Danio rerio), chicken (Gallus gallus), and turtle (Chrysemys picta). The ECOTOX-FACTORIAL format uses HepG2, a human liver cell line, with measurements taken at 24 hours after chemical dosing in a 24-well plate. Xsp1 included 3 nM 6-alpha-fluorotestosterone to partially stimulate the androgen receptor.ATG_zfTRb_XSP1 is one of 29 assay components measured or calculated from the ATG_XSP1_multi-species_TRANS assay. It is designed to make measurements of mRNA induction, a form of inducible reporter, as detected with fluorescence intensity signals by Reverse transcription polymerase chain reaction (RT-PCR) and Capillary electrophoresis technology.The assay endpoint ATG_zfTRb_XSP1 was analyzed in the positive analysis fitting direction relative to DMSO as the negative control and baseline of activity. […] Furthermore, this assay endpoint can be referred to as a primary readout, because this assay has produced multiple assay endpoints where this one serves a reporter gene function. […]

Assay [9] can be described thus: ATG_XTT_Cytotoxicity_XSP1: Cytotoxicity Assessment in the Attagene TRANS-FACTORIAL Multi-Species (XSP1) HepG2 Assay (AID 2283810). Summed up:
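XTT viability readout taken at 24 hours post-dosing in HepG2 liver cells co-treated with 3 nM 6-alpha-fluorotestosterone. Signal loss relative to DMSO controls reflects cytotoxicity.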

Assay [10] concerns the target GAL4 Transcription Factor (Internal Marker), GAL4 (gene 855828) (UniProt P04386). The assay is described as follows: ATG_GAL4_XSP2: Attagene TRANS-FACTORIAL Multi-Species (XSP2) HepG2 Assay for GAL4 Transcription Factor (Internal Marker) (AID 2283814).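 Further: GAL4 reporter mRNA background control in MRTU transfected cells not a receptor target.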 Summed up: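 Background-control readout: gain-of-signal fitted against DMSO. After 24 h exposure of transfected HepG2 (MRTU, GAL4-UAS reporters; 3 nM 6-alpha-fluorotestosterone, 1.5 nM norgestrel present), transcripts quantified by RT-PCR and capillary electrophoresis fluorescence.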

Estrogen receptor beta (Homo sapiens), sequence (Q92731 whole entry, looked up, the tested form may be a part): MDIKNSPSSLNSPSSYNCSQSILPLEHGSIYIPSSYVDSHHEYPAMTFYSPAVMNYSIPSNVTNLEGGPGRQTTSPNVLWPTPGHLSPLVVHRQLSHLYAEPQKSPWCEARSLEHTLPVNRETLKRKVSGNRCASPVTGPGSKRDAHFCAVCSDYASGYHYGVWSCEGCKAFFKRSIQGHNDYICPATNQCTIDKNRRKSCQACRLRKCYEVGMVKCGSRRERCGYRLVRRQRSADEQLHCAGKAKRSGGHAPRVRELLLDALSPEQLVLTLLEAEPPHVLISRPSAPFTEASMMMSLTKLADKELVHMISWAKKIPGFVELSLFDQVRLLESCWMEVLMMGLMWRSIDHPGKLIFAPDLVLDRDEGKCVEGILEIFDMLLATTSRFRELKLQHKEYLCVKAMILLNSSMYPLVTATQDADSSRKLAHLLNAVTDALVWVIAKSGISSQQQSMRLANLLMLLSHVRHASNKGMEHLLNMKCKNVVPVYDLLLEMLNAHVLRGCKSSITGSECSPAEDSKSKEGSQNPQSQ
human Thyroid hormone Receptor alpha (TRa), THRA (gene 7067), sequence (P10827 whole entry, looked up, the tested form may be a part): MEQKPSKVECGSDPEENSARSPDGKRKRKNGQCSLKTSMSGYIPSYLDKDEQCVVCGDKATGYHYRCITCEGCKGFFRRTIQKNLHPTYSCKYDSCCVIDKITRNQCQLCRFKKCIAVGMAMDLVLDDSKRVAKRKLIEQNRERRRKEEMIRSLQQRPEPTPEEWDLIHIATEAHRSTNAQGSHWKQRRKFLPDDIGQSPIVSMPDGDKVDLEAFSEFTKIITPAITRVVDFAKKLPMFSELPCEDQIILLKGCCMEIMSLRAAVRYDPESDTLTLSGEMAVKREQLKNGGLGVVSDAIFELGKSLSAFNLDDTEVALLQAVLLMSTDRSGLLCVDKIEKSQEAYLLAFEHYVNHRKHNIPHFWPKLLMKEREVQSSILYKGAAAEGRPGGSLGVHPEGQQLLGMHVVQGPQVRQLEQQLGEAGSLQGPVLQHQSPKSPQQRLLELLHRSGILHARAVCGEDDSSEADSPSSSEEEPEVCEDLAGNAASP
zebrafish Thyroid Hormone Receptor alpha (TRa), thraa (gene 30670), sequence (Q98867 whole entry, looked up, the tested form may be a part): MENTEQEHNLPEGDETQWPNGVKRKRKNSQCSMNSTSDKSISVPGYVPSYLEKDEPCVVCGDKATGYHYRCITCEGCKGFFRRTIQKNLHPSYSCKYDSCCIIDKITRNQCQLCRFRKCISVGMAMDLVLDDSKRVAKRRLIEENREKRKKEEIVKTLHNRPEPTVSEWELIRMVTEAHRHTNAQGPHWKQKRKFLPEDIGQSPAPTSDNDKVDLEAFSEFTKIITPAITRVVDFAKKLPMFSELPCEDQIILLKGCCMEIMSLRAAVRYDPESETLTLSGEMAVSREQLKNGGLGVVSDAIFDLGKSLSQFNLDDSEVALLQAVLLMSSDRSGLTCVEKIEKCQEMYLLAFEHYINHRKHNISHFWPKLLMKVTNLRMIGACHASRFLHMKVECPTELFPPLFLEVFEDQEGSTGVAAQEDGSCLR
GAL4 Transcription Factor (Internal Marker), GAL4 (gene 855828), sequence (P04386 whole entry, looked up, the tested form may be a part): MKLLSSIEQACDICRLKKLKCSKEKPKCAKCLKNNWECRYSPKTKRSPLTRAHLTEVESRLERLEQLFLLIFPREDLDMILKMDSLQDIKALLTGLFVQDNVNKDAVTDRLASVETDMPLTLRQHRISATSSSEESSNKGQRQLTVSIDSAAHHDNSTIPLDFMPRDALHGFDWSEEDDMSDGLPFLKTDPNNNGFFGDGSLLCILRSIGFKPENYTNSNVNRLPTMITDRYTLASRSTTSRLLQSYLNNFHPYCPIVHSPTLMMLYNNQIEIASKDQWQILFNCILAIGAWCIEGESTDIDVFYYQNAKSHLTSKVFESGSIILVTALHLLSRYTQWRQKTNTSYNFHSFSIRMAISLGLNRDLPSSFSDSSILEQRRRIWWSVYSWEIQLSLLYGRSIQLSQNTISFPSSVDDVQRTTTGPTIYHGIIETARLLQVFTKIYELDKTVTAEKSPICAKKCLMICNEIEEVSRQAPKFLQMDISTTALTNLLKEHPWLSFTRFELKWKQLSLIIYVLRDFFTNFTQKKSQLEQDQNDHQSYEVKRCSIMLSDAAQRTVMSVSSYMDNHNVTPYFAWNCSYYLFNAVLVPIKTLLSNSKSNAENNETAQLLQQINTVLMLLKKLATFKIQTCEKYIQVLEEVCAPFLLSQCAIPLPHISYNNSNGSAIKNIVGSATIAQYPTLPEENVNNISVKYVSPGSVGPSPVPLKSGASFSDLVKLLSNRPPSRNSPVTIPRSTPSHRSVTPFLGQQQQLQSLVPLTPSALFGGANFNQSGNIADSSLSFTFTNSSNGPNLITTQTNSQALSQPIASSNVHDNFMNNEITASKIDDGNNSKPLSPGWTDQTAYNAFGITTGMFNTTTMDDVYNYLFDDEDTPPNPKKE
zebrafish Thyroid Hormone Receptor beta (TRb), thrb (gene 30607), sequence (Q9PVE4 whole entry, looked up): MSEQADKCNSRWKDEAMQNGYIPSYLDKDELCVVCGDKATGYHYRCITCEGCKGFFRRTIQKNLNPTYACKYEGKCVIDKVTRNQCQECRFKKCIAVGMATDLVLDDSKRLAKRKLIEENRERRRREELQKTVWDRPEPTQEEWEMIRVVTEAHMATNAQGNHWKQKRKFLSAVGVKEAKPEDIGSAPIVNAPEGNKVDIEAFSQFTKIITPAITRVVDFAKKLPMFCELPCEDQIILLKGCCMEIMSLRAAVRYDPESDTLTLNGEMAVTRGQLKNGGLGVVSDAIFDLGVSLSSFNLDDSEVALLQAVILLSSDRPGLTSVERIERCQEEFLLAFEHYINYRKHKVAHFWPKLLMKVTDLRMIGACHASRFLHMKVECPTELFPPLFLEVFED
human Thyroid hormone Receptor beta (TRb), THRB (gene 7068), sequence (P10828 whole entry, looked up, the tested form may be a part): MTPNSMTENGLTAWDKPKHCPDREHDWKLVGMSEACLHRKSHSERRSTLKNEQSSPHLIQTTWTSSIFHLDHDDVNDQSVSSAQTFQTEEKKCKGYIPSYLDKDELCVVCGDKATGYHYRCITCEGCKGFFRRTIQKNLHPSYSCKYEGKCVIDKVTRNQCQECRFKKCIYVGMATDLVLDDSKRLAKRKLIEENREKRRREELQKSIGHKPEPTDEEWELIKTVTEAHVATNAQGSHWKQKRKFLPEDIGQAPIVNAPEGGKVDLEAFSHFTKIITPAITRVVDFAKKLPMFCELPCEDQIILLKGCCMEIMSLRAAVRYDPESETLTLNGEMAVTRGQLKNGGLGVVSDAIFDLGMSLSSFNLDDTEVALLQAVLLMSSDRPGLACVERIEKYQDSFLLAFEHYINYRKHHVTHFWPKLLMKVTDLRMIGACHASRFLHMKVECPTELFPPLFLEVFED

On to `Clc1nc(Cl)c(Cl)c(Cl)c1Cl`, for which, in assay [1], the AC50 (commonly the concentration giving half of the maximal activity seen) is 26.2 µM (active) and 151 µM (active). Also, the call in assay [2] was inactive.
Turning to `Oc1ccc2c(c1)-c1ccccc1C2`, in [3], the molecule was called inactive. In addition, the half-maximal activity concentration (AC50) was 6.32 µM (active) and 3.91 µM (active) in assay [1]; 5.52 µM (active) and 2.58 µM (active) in [2].
In the case of `O=P(OC(CCl)CCl)(OC(CCl)CCl)OC(CCl)CCl`, the molecule was called inactive in assay [4], in assay [5], in [6], in [7], in [8] and in assay [9]. Further, the result in [3], in [1], in assay [2] and in assay [10] was inactive.
